Data reported in the supplement of paper PMC8728848.
This is one part of a sample in which the strongest signals are shown more often than they occur.

Experiments:
Experiment in all cases: glycan array binding signal (z-score within array); higher = stronger binding
Conditions in all cases: glycan notation: IUPAC condensed, linker removed
[1] = biological target: Gal(b1-4)GlcNAc(b1-6)GalNAc
In short: (§1)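 The binding signal is a Z-score computed within each array and averaged over linkers. Arrays of the same protein sequence at different concentrations or buffers were also averaged together. Data originate from 3228 arrays in the Consortium for Functional Glycomics database, kept only where the protein sequence was available.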

Gal6S(b1-4)Glc6S = biological target: Gal6S(b1-4)Glc6S
In short: as §1

GalNAc(b1-3)Gal = biological target: GalNAc(b1-3)Gal
In short: as §1

GalNAc3S(b1-4)GlcNAc = biological target: GalNAc3S(b1-4)GlcNAc
In short: as §1

GlcA(b1-3)GlcNAc = biological target: GlcA(b1-3)GlcNAc
In short: as §1

[2] = biological target: GlcNAc(a1-4)Gal(b1-4)GlcNAc(b1-3)Gal(b1-4)GlcNAc
In short: as §1

[3] = biological target: GlcNAc(a1-4)Gal(b1-4)GlcNAc(b1-3)Gal(b1-4)GlcNAc(b1-3)Gal(b1-4)GlcNAc
In short: as §1

[4] = biological target: GlcNAc(b1-3)Gal(b1-4)GlcNAc(b1-3)Gal(b1-4)GlcNAc
In short: as §1

[5] = biological target: GlcNAc(b1-3)Gal(b1-4)GlcNAc(b1-3)Gal(b1-4)GlcNAc(b1-3)Gal(b1-4)GlcNAc(b1-2)Man(a1-3)[GlcNAc(b1-3)Gal(b1-4)GlcNAc(b1-3)Gal(b1-4)GlcNAc(b1-3)Gal(b1-4)GlcNAc(b1-2)Man(a1-6)]Man(b1-4)GlcNAc(b1-4)[Fuc(a1-6)]GlcNAc
In short: as §1

[6] = biological target: GlcNAc(b1-3)[GlcNAc(b1-6)]Gal(b1-4)GlcNAc
In short: as §1

Neu5Ac(a2-3)Gal = biological target: Neu5Ac(a2-3)Gal
In short: as §1

[7] = biological target: Neu5Ac(a2-3)Gal(b1-3)GalNAc6S
In short: as §1

[8] = biological target: Neu5Ac(a2-3)Gal(b1-4)GlcNAc(b1-3)Gal(b1-4)[Fuc(a1-3)]GlcNAc
In short: as §1

[9] = biological target: Neu5Ac(a2-3)Gal(b1-4)[Fuc(a1-3)]GlcNAc(b1-3)GalNAc
In short: as §1

[10] = biological target: Neu5Ac(a2-3)Gal(b1-4)[Fuc(a1-3)]GlcNAc(b1-6)[Gal(b1-3)]GalNAc
In short: as §1

[11] = biological target: Neu5Ac(a2-6)Gal(b1-4)GlcNAc(b1-2)Man
In short: as §1

[12] = biological target: Neu5Ac(a2-6)Gal(b1-4)GlcNAc(b1-2)Man(a1-3)Man(b1-4)GlcNAc(b1-4)GlcNAc
In short: as §1

[13] = biological target: Neu5Ac(a2-6)Gal(b1-4)GlcNAc(b1-2)Man(a1-3)[Gal(b1-4)GlcNAc(b1-2)Man(a1-6)]Man(b1-4)GlcNAc(b1-4)GlcNAc
In short: as §1

[14] = biological target: Neu5Ac(a2-6)Gal(b1-4)GlcNAc(b1-2)Man(a1-6)[Man(a1-3)]Man(b1-4)GlcNAc(b1-4)GlcNAc
In short: as §1

[15] = biological target: Neu5Ac(a2-6)Gal(b1-4)GlcNAc(b1-2)[Neu5Ac(a2-6)Gal(b1-4)GlcNAc(b1-4)]Man(a1-3)[GlcNAc(b1-4)][Neu5Ac(a2-6)Gal(b1-4)GlcNAc(b1-2)[Neu5Ac(a2-6)Gal(b1-4)GlcNAc(b1-6)]Man(a1-6)]Man(b1-4)GlcNAc(b1-4)GlcNAc
In short: as §1

[16] = biological target: Neu5Ac(a2-6)Gal(b1-4)GlcNAc(b1-3)Gal(b1-4)GlcNAc(b1-2)Man(a1-3)[Neu5Ac(a2-6)Gal(b1-4)GlcNAc(b1-3)Gal(b1-4)GlcNAc(b1-2)Man(a1-6)]GalNAc
In short: as §1

[17] = biological target: Neu5Ac(a2-6)Gal(b1-4)GlcNAc(b1-6)[Gal(b1-3)GlcNAc(b1-3)]Gal(b1-4)Glc
In short: as §1

Neu5Ac(a2-6)GalNAc = biological target: Neu5Ac(a2-6)GalNAc
In short: as §1

[18] = biological target: Neu5Ac(a2-6)GalNAc(b1-4)GlcNAc6S
In short: as §1

[19] = biological target: Neu5Ac(a2-8)Neu5Ac(a2-8)Neu5Ac(a2-3)[GalNAc(b1-4)]Gal(b1-4)Glc
In short: as §1

[20] = biological target: Neu5Gc(a2-8)Neu5Ac(a2-3)Gal(b1-4)GlcNAc
In short: as §1

B1: SP16664D-bth-476-27-476 (Bacteroides thetaiotaomicron) (protein)
chain: DDLEVGKNIDESAYSGIYENNAYLRDGKSNLVSKVVELHGETYATTVKMGLSKTPNTATSAKVKIDAAYLETYNKAHNTDFALYPQDLVTFANEGILTVNANTKSAEVEMTIRAGEGLQEDKTYAIPVAISDQSSDITIKDEDAKHCIYLVKDMRNAGDAYKGEGVMQGYLFFEVNDVNPLNTLSFQLENGKLLWDVVVLFAANINYDAEAGRPRVQCNPNVQYLLDNNETLLQPLRRRGVKVLLGLLGNHDITGLAQLSEQGAKDFAREVAQYCKAYNLDGVNYDDEYSNSPDLSNPSLTNPSTAAAARLCYETKQAMPDKLVTVFDWGQMYGVATVDGVDAKEWIDIVVANYGSAAYPIGQMTKKQCSGISMEFNLGGGGSLSASKAQSMIDGGYGWFMGFAPSPAKYGSVFSRLQGGGEVLYGSNVAAPTIFYKKNDPTPYKYPDDL
B1 was tested. Which “glycan array binding signal (z-score)” value [1] did it give?
Its value is -0.123.

What about the “glycan array binding signal (z-score)” value (Gal6S(b1-4)Glc6S) of the same binder?
Its value is 0.344.

And the “glycan array binding signal (z-score)” value (GalNAc(b1-3)Gal)?
Its value is -0.159.

What about the “glycan array binding signal (z-score)” value (GalNAc3S(b1-4)GlcNAc) of the same binder?
Its value is -0.345.

What about the “glycan array binding signal (z-score)” value (GlcA(b1-3)GlcNAc) of the same binder?
The value was -0.153.

What about the “glycan array binding signal (z-score)” value [2] of the same binder?
Its value is -0.259.

And the “glycan array binding signal (z-score)” value [3]?
Its value is -0.185.

And the “glycan array binding signal (z-score)” value [4]?
The value was 0.054.

What about the “glycan array binding signal (z-score)” value [5] of the same binder?
The value was -0.18.

What about the “glycan array binding signal (z-score)” value [6] of the same binder?
The value was -0.212.

And the “glycan array binding signal (z-score)” value (Neu5Ac(a2-3)Gal)?
The value was -0.156.

And the “glycan array binding signal (z-score)” value [7]?
The value was -0.227.

What about the “glycan array binding signal (z-score)” value [8] of the same binder?
Its value is 0.058.

And the “glycan array binding signal (z-score)” value [9]?
The value was 0.765.

And the “glycan array binding signal (z-score)” value [10]?
Its value is 9.86.

What about the “glycan array binding signal (z-score)” value [11] of the same binder?
The value was -0.235.

What about the “glycan array binding signal (z-score)” value [12] of the same binder?
Its value is -0.117.

And the “glycan array binding signal (z-score)” value [13]?
Its value is 2.55.

What about the “glycan array binding signal (z-score)” value [14] of the same binder?
Its value is 3.75.

What about the “glycan array binding signal (z-score)” value [15] of the same binder?
Its value is 2.38.

And the “glycan array binding signal (z-score)” value [16]?
The value was 1.28.

What about the “glycan array binding signal (z-score)” value [17] of the same binder?
Its value is -0.349.

What about the “glycan array binding signal (z-score)” value (Neu5Ac(a2-6)GalNAc) of the same binder?
Its value is -0.006.

What about the “glycan array binding signal (z-score)” value [18] of the same binder?
The value was -0.065.

What about the “glycan array binding signal (z-score)” value [19] of the same binder?
Its value is 2.53.

And the “glycan array binding signal (z-score)” value [20]?
Its value is -0.114.
